# Reference: PubChem BioAssay AID720597 (Broad Institute, 2013)
# Results with a measured potency or affinity are listed apart. Active and inactive are the calls of the source.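 The calls were made as follows: active = fitted half-maximal dose no more than twice the top valid tested dose, for compounds that lower signal; inconclusive = fit invalid, or curve flat with activity between -70 and -30; inactive = potency past limit, curve flat within ±30, or signal increasing.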
# Molecular target: NAD-dependent protein deacylase sirtuin-5, mitochondrial (Homo sapiens) (UniProt Q9NXA8)
# Sequence (Q9NXA8 whole entry, looked up): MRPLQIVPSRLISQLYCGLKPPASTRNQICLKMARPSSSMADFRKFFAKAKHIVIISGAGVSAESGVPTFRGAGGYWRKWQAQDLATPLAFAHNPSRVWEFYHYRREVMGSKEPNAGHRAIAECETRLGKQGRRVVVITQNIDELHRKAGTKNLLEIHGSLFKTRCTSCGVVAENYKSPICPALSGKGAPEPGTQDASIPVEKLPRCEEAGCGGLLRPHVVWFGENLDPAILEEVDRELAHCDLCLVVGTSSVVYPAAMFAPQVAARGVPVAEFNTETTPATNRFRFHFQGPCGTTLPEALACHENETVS
# Assay: SIRT5 deacylase inhibitors, dose response, biochemical, fluorescence imaging, cherry-pick, set 6 (AID 720597);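 also: lower AMC signal can also come from blocking the trypsin step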
# Conditions: Purified SirT5, succinyl-peptide-AMC/trypsin fluorescence; series mostly up to 15 µM
row,SMILES,outcome
1,Cc1cccc(S(=O)(=O)N2CCCCN3[C@@H](CO)[C@H](c4ccc(-c5ccccc5)cc4)[C@@H]3C2)c1,inactive
2,C[C@@H]1CN([C@H](C)CO)C(=O)c2cc(N(C)C)ccc2O[C@H]1CN(C)S(=O)(=O)c1ccccc1,inactive
3,CC(C)NC(=O)Nc1ccc2c(c1)C(=O)N([C@@H](C)CO)C[C@H](C)[C@H](CN(C)C(=O)NC(C)C)OCCCC[C@@H](C)O2,inactive
4,COCCOC(=O)N1C(=O)[C@@]2(c3cc(C#CCCO)ccc31)[C@H](c1ccccc1OCCO)N1[C@H](c3ccccc3)[C@H](c3ccccc3)OC(=O)[C@H]1[C@@H]2C(=O)N1CCN(c2ncccn2)CC1,inactive
5,CCCC#Cc1ccc([C@H]2[C@H]3CN(C(=O)Cc4cccnc4)CC(=O)N3[C@H]2CO)cc1,inactive
6,COc1ccc(CN(C)C[C@H]2Oc3ccc(NS(=O)(=O)c4ccc(Cl)cc4)cc3CC(=O)N([C@@H](C)CO)C[C@@H]2C)cc1,inactive
7,C[C@H]1CN([C@@H](C)CO)C(=O)c2cccc(NC(=O)CCCCCC(=O)Nc3ccccc3N)c2O[C@@H]1CN(C)Cc1ccc(-c2ccccc2)cc1,inactive
8,CN(C)Cc1cn(CC[C@H]2CC[C@H](NS(=O)(=O)c3ccccc3)[C@H](CO)O2)nn1,inactive
9,C[C@@H]1CN([C@H](C)CO)S(=O)(=O)c2ccc(C#Cc3ccc(F)cc3)cc2O[C@@H]1CN(C)C(=O)NC1CCCCC1,inactive
10,Cc1ccc(S(=O)(=O)Nc2ccc3c(c2)CC(=O)N([C@@H](C)CO)C[C@H](C)[C@@H](CN(C)Cc2ccc(-c4ccccc4)cc2)O3)cc1,inactive
11,Cc1ccc(S(=O)(=O)Nc2ccc3c(c2)C(=O)N([C@H](C)CO)C[C@H](C)[C@H](CN(C)Cc2ccc(C(F)(F)F)cc2)OCCCC[C@H](C)O3)cc1,inactive
12,C[C@H]1CN([C@@H](C)CO)S(=O)(=O)c2ccc(C#CC3CC3)cc2O[C@@H]1CN(C)Cc1ccccc1F,inactive
13,C[C@@H]1CN([C@@H](C)CO)C(=O)c2cc(NC(=O)Cc3ccccc3)ccc2O[C@H]1CN(C)Cc1ccc(Oc2ccccc2)cc1,inactive
14,C[C@@H]1CN([C@H](C)CO)C(=O)c2cccc(NC(=O)c3ccncc3)c2O[C@H]1CN(C)S(C)(=O)=O,inactive
15,C[C@H](CO)N1C[C@H](C)[C@H](CN(C)Cc2ccc(Cl)c(Cl)c2)Oc2ccc(NC(=O)CCCCCC(=O)Nc3ccccc3N)cc2C1=O,inactive
16,COc1cccc(-c2cn(CC[C@@H]3CC[C@H](NC(=O)CC4CC4)[C@@H](CO)O3)nn2)c1,inactive
17,CC(C)OC(=O)N(C)C[C@@H]1OCc2cn(nn2)CCCC(=O)N([C@H](C)CO)C[C@H]1C,inactive
18,C[C@H](CO)N1C[C@H](C)[C@@H](CN(C)Cc2ccc(Cl)c(Cl)c2)OCCCC[C@H](C)Oc2ccc(NS(=O)(=O)c3cccs3)cc2C1=O,inactive
19,C[C@@H]1CN([C@H](C)CO)C(=O)Cc2cc(NC(=O)Nc3ccc(F)cc3)ccc2O[C@@H]1CN(C)Cc1ccc2c(c1)OCO2,inactive
20,COc1cccc(CNC(=O)C[C@H]2CC[C@H]3[C@H](COc4ccc(NS(=O)(=O)c5ccccc5F)cc4C(=O)N3C)O2)c1,inactive
21,C[C@H](CO)N1C[C@H](C)[C@H](CN(C)Cc2ccc(-c3ccccc3)cc2)OCc2ccccc2-c2ccccc2C1=O,inactive
22,COc1ccccc1-c1ccc([C@@H]2[C@@H]3CN(S(=O)(=O)c4ccc(-c5ccccc5)cc4)C[C@H]2N3)cc1,inactive
23,CC(C)CC#Cc1ccc2c(c1)O[C@H](CN(C)S(=O)(=O)c1cccc(F)c1)[C@H](C)CN([C@H](C)CO)S2(=O)=O,inactive
24,C[C@@H]1CN([C@H](C)CO)C(=O)c2cccc(NC(=O)c3nc4ccccc4s3)c2O[C@@H]1CN(C)C(=O)NC1CCCCC1,inactive
25,COc1ccc(NC(=O)N(C)C[C@@H]2Oc3ccc(NS(=O)(=O)c4ccc(F)cc4)cc3C(=O)N([C@H](C)CO)C[C@H]2C)cc1,inactive
26,CC(C)CC#Cc1ccc2c(c1)O[C@H](CN(C)C(=O)NC1CCCC1)[C@@H](C)CN([C@@H](C)CO)S2(=O)=O,inactive
27,C[C@@H]1CCCCO[C@@H](CN(C)C(=O)Nc2ccc(C(F)(F)F)cc2)[C@H](C)CN([C@@H](C)CO)C(=O)c2cc(NS(=O)(=O)c3ccc(Cl)cc3)ccc2O1,inactive
28,C[C@H](CO)N1C[C@H](C)[C@H](CN(C)C(=O)Nc2ccc(F)cc2)Oc2cc(/C=C/c3ccccc3)ccc2S1(=O)=O,inactive
